DT40 TDP1 no CPT – qHTS for Inhibitors of human tyrosyl-DNA phosphodiesterase 1 (TDP1): qHTS in cells in absence of CPT; DT40 Tdp1-/- hTDP1 cells, no CPT, ATP luminescence, 48 h; Potency, µM (titrated, usually from 46.2 µM), most hits filed as inhibitors; hit rate 15% among 420,000; AID 686978, 2013; note: nearly all actives have a fitted effect of over 55% in size
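Cells were dispensed at 400 per well, compounds added by pin tool, plates incubated ≥48 hr at 37 °C, then CellTiter-Glo added for 30 min at room temperature before luminescence reading. Line: DT40 Tdp1-/- complemented with hTDP1; camptothecin omitted.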
TGFb inhibitor – inhibitors of TGF-b signaling; HepG2 CAGA-GFP TGF-b/SMAD3 reporter, GFP fluorescence, 18 h; TGF-beta stimulated, 500 pg/mL final; Potency, µM (titrated, usually from 46.1 µM), usual class: inhibitors; hit rate 1.2% among 410,000; note: nearly all actives have a fitted effect of over 65% in size
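Read-out: total well GFP (ex488/em500-530) summed from mean per-cell fluorescence. Cells: HEPG2 CAGA-GFP, 1% FBS DMEM, 18 h at 37 degrees C with 500 pg/mL final TGF-beta. Unstimulated wells served as the full-inhibition control; stimulated DMSO wells = 0%.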
IL1B secr inh – inhibitors of inflammasome signaling (IL-1 beta secretion). THP-1 LPS/ATP IL-1B secretion, AlphaLISA, 16 h; active compounds read low. activity change, % at 57.5 µM. hit rate 4.7% among 360,000. AID 743279; in the data active = activity change below about -50%; inconclusive = mostly about -30% to -49%
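Secreted IL-1B measured by AlphaLISA bead assay after 16 h compound exposure of THP-1 cells; compounds (final up to 57.5 uM) added 1 h before LPS (250 ng/mL) and ATP (1.25 mM) stimulation; lower signal means less secretion.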
DT40 TDP1 CPT – growth inhibition of DT40 Tdp1-/-;hTDP1 cells with camptothecin (screen for TDP1 inhibitors); chicken DT40 Tdp1-/-;hTDP1 cells + 20 nM CPT, ATP luminescence, 48 h; Potency, µM (top dose mostly 46.2 µM), actives largely listed as inhibitors; hit rate 12% among 420,000; note: nearly all actives have a fitted effect of over 55% in size
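Chicken DT40 Tdp1-/- cells complemented with human TDP1, 400 cells/well, exposed to compounds plus 20 nM camptothecin for at least 48 h at 37 C; viability read as ATP content by CellTiter-Glo luminescence.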
HepG2 tox – counter-screen for TGF-b inhibitors: cytotoxicity in HepG2 cells. HepG2 CAGA-GFP viability, ATP luminescence, 18 h. Potency, µM (titrated, usually from 46.1 µM), most hits filed as cytotoxic. hit rate 0.76% among 410,000
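CellTiter-Glo luminescence gave cytotoxicity after 18 hours at 37 degrees C. The cells were HepG2 CAGA-GFP in 1% FBS DMEM, stimulated with 500 pg/mL TGF-beta after compound addition. %Activity was normalised to no-cell wells (complete cell-killing) and DMSO (no toxicity), and curves were fitted and classified.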
ASM inhibitor – inhibitors of human secretory acid sphingomyelinase. placental ASM, HMU-PC fluorogenic substrate, 60 min. hit rate 0.006% among 340,000. Potency, µM (series often up to 57.5 µM), hits mostly inhibitors. AID 504937. P17405
Target sequence (P17405 47-631 limits assumed): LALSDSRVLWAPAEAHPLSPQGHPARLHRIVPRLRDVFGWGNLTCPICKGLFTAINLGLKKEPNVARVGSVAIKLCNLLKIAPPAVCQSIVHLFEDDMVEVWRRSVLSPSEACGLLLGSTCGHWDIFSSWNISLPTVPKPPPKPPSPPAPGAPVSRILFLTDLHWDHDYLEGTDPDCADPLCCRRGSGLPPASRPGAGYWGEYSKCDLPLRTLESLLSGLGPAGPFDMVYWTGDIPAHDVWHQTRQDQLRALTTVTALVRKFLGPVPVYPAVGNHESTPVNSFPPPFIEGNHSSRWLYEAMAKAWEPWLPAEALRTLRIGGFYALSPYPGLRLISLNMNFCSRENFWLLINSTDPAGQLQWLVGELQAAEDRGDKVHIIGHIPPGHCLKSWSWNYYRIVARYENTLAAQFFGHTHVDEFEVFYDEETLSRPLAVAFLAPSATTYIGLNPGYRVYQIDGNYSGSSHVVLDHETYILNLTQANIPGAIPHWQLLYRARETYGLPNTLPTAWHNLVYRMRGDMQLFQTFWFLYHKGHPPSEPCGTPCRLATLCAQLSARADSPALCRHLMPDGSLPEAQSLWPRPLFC
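HMU-PC0 cleavage (9 uM final) by human placental ASM, 60 min at 37 °C following 10 min compound exposure at RT; stopped at pH 10, fluorescence Ex 386/Em 447 nm.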
Numbers stand for hits; [ ] = dose if it differs, or a comment. This is a sample that favours compounds with a hit; in the whole collection about 19% have one here. Unless noted, calls come from the whole dose curve; as a rule, active = well fitted curve in the direction sought with a large enough effect; inconclusive = small, poorly fitted or top-dose-only effect, or another doubt; inactive = no such curve, though single readings can be large; an effect the other way counts as inactive or inconclusive.

Screening COC(=O)c1ccc(CN2C[C@H](Sc3ccccn3)C[C@H]2C(=O)N(C)C)cc1 returned DT40 TDP1 no CPT inactive and DT40 TDP1 CPT inactive[9.04 µM].
`C(=NN1CCCCCC1)c1cccc2ccccc12` gave DT40 TDP1 no CPT inconclusive, TGFb inhibitor inactive, IL1B secr inh inactive, DT40 TDP1 CPT inactive, HepG2 tox inactive and ASM inhibitor inactive.
Screening CC(=O)Nc1ccc(NC(=O)CSc2ccccn2)cc1 returned DT40 TDP1 no CPT inactive, TGFb inhibitor inactive, IL1B secr inh inactive, DT40 TDP1 CPT inactive, HepG2 tox inactive and ASM inhibitor inactive.
Cn1nccc1C(=O)NCC1CCC2(CCN(Cc3ccc(-c4ccc(Cl)cc4)o3)CC2)O1 (configuration not stated) was read as DT40 TDP1 no CPT 14.6µM and DT40 TDP1 CPT inconclusive.
Cc1ccc(NC(=O)CCc2nc3cccnc3n2-c2ccccc2)cc1Cl was read as DT40 TDP1 no CPT 16µM, TGFb inhibitor inactive, DT40 TDP1 CPT 16µM and HepG2 tox inactive.
Screening CCN1CCN(Cc2nc3cc(NC(=O)c4cc(OC)c(OC)c(OC)c4)ccc3n2CC)CC1 returned DT40 TDP1 no CPT inactive, TGFb inhibitor inactive, DT40 TDP1 CPT inactive and HepG2 tox inactive.
For Cn1c(=O)c2c(SCC(=O)Nc3ccc4c(c3)OCCO4)nc(CC(C)(C)C)nc2n(C)c1=O the results were DT40 TDP1 no CPT inconclusive, TGFb inhibitor inactive, IL1B secr inh inactive, DT40 TDP1 CPT 26µM, HepG2 tox inactive and ASM inhibitor inactive.
Screening CCOC(=O)C1(C)CCCN1C(=O)c1cccc2ccccc12 (configuration not stated) returned DT40 TDP1 no CPT 18µM, TGFb inhibitor inactive, IL1B secr inh inactive, DT40 TDP1 CPT 12µM and HepG2 tox inactive.
CCn1c(=NC(=O)CSC(C)=O)sc2ccccc21 was read as DT40 TDP1 no CPT inconclusive, TGFb inhibitor inactive, IL1B secr inh inactive, DT40 TDP1 CPT 21µM, HepG2 tox inactive and ASM inhibitor inactive.
`CS(=O)(=O)N1CCC(Oc2cccc(C(=O)NCCCOc3cccnc3)c2)CC1` gave DT40 TDP1 no CPT inconclusive, TGFb inhibitor inactive, IL1B secr inh inactive, DT40 TDP1 CPT inconclusive and HepG2 tox inactive.
`COc1ccc2nc(C)cc(SCC(=O)N/N=C/c3ccccc3)c2c1` gave DT40 TDP1 no CPT inconclusive, TGFb inhibitor inconclusive, IL1B secr inh -97.8, DT40 TDP1 CPT inactive, HepG2 tox inactive and ASM inhibitor inactive.
`CCCCCCC(=O)NN1CCN(C)CC1` gave DT40 TDP1 no CPT inactive, TGFb inhibitor inactive, IL1B secr inh inactive, DT40 TDP1 CPT inactive, HepG2 tox inactive and ASM inhibitor inactive.
`C=CCn1c(CNc2ccc(C)cc2)nnc1SCC(=O)N/N=C/c1ccc(O)cc1O` gave DT40 TDP1 no CPT inconclusive, TGFb inhibitor inconclusive, IL1B secr inh inactive, DT40 TDP1 CPT 18.4µM, HepG2 tox inactive and ASM inhibitor inactive.
O=C(NCCCN1CCCC1)c1ccc2c(c1)N(Cc1cccc(Cl)c1)C(=O)c1ccccc1S2(=O)=O was read as DT40 TDP1 no CPT inconclusive, TGFb inhibitor inconclusive, IL1B secr inh inactive, DT40 TDP1 CPT inconclusive and HepG2 tox inactive.
CN(c1ccccc1)S(=O)(=O)c1cccc(NC(=O)CSc2nncs2)c1 was read as DT40 TDP1 no CPT 8.2µM, TGFb inhibitor inconclusive, IL1B secr inh inactive, DT40 TDP1 CPT 7.3µM, HepG2 tox inactive and ASM inhibitor inactive.
Screening O=C(Nc1cc(Cl)ccc1Cl)c1cc(S(=O)(=O)N2CCCc3ccccc32)ccc1F returned DT40 TDP1 no CPT inconclusive, TGFb inhibitor inactive, DT40 TDP1 CPT 23µM and HepG2 tox inactive.

Source: PubChem (National Center for Advancing Translational Sciences (NCATS))
